Measured values as given in ChEMBL document CHEMBL4888484, “Replenishing the malaria drug discovery pipeline: Screening and hit evaluation of the MMV Hit Generation Library 1 (HGL1) against asexual blood stage Plasmodium falciparum ,using a nano luciferase reporter read-out” (2022).
About 410 (8.5%) of roughly 4,800 compounds showed an effect of 50% or more. Many of the other results were omitted from the sample, so strong results are more common in it than they were.

The compounds below were run on Plasmodium falciparum (assay: Confirmatory screen in NF54 pLDH assay, in single point, at 2uM, 72h). Settings: timepoint 72 hour.
Format: functional, Erythrocyte

Going from Cc1ccc(N2C(=O)C[C@]3(CC3(c3ccccc3)c3ccccc3)C2=O)cc1 to c1ccc(Oc2ccc(-c3csc4nc5ccccc5n34)cc2)cc1, the “% Inhibition” value falls from 6% to 5%.

Compared with COCc1c(C(=O)N2CCC[C@@H]2CCc2ncc(C)n2C(C)C)noc1C, Cc1cnn(CC(=O)N2CCC[C@@H]2CCc2ncc(C)n2CC2CC2)c1 is lower in “% Inhibition” value: 13% for the first, -20% for the second.

Compared with O=c1[nH]c2cc3c(cc2c(=O)n1Cc1nc(-c2ccc(Cl)cc2)no1)OCO3, CN1CCN(Cc2cc3cc4c(cc3nc2-c2ccc(Cl)cc2)OCO4)CC1=O is higher in “% Inhibition” value: 9% for the first, 51% for the second.

Going from Cc1cc(C)nc(-n2nc(-c3ccc(Cl)cc3)c3c2NC(=O)C[C@@H]3c2ccc3c(c2)OCO3)n1 to CCc1nc2cc(N3CCC(C(=O)Nc4ccc5c(c4)OCO5)CC3)cnc2nc1CC, the “% Inhibition” value rises from 2% to 8%.

Compared with C#CCN(C(=O)NC1CCN(C(C)=O)CC1)C1CCCC1, CCC(=O)N1CCC(Nc2cccc(-c3nc(C4CC4)n[nH]3)c2)CC1 is lower in “% Inhibition” value: -12% for the first, -24% for the second.

Going from Cc1ccc(NC(=O)c2c(Cl)cccc2Cl)c2c1CC(C)(C)O2 to O=C(Nc1ccc(N2CCCCCC2)cc1C(=O)O)c1ccc(Cl)cc1, the “% Inhibition” value rises from -21% to 9%.

Going from CC(C)c1nnc(CNc2ccc(C#N)cc2)o1 to CC(C)(C)c1noc(OCc2cccc(C#N)c2)n1, the “% Inhibition” value rises from 8% to 14%.

Going from CC(=O)Nc1ncc(Br)cc1C to COC1CCCC1NC(=O)Nc1ncc(Br)cc1C (configuration not stated), the “% Inhibition” value rises from 3% to 79%.

Going from CNC(=O)c1cc(Br)cnc1NC to O=C(Nc1cccc2cccnc12)c1cncc(Br)c1, the “% Inhibition” value falls from 10% to -8%.

Compared with NC(=NCCOc1ccc(Br)cc1)N1CCOCC1, O[C@](C#CCN1CCOCC1)(c1ccccc1)C1CC1 is higher in “% Inhibition” value: 8% for the first, 14% for the second.

Going from COCc1ncc(-c2noc(C3CC4CCC3C4)n2)c(N)n1 (configuration not stated) to CN(C)c1nc(CN2CCC[C@H](c3n[nH]c(-c4ccccc4)n3)C2)ns1, the “% Inhibition” value rises from -14% to 2%.

Compared with Cc1nn(C)c(C)c1CNc1ccc2c(c1)CCC(=O)N2, CN1CCC(=O)Nc2cc(C(=O)NCCS(=O)(=O)NCC3CCC3)ccc21 is higher in “% Inhibition” value: -13% for the first, 6% for the second.

Compared with CC(C)CCn1nnnc1[C@]1(N(C)C)CCCN(C(=O)c2cccn2C)C1, CCN1CCN(CC(=O)N2N=C(c3ccc(C)c(C)c3)C[C@H]2c2cccn2C)CC1 is higher in “% Inhibition” value: -12% for the first, 2% for the second.

Compared with CC(C)c1cc(CN(Cc2cc(C(C)C)c(O)c(C(C)C)c2)C2CCCCC2)cc(C(C)C)c1O, CCc1nn(C)cc1CN(Cc1cccc(O)c1)C1CCC(O)CC1 (configuration not stated) is lower in “% Inhibition” value: 98% for the first, -8% for the second.

First: Cc1ccc(CN(C)C2CCCCC2)o1
Second: Cc1cccc(NC(=O)N2CCCCCC2)n1
The “% Inhibition” value of the first is lower: -12% for the first, 6% for the second.

Going from CC[C@@H](CO)NC(=O)Nc1ccc(F)cc1 to Cn1cc(-c2ccc(F)cc2)c2nc[nH]c(=O)c21, the “% Inhibition” value rises from 8% to 10%.

First: CC[C@](C)(NCC#Cc1ccc(C(F)(F)F)cc1)C(N)=O
Second: CCNS(=O)(=O)c1cc(C)ccc1C
The “% Inhibition” value of the first is lower: 5% for the first, 8% for the second.

Compared with O=C(C1CN(c2ncc(C(F)(F)F)cc2Cl)C1)N1CCCC1, COc1cc(=O)c(C(=O)N2CCCCCC2)nn1-c1ccc(F)c(F)c1 is lower in “% Inhibition” value: 11% for the first, 10% for the second.

First: Cc1c(N2CCC(C(=O)NC[C@H]3CCCO3)CC2)c(=O)n(CC(C)C)c(=O)n1-c1ccccc1
Second: CCc1ccc(-n2c(=O)[nH]c3nc(N4CCN(c5ccccc5F)CC4)ncc3c2=O)cc1
The “% Inhibition” value of the first is higher: 4% for the first, -25% for the second.

Going from O=C(COC(F)F)N1CCc2ccncc21 to O=C(NCc1ccncc1)c1ccco1, the “% Inhibition” value rises from -8% to -2%.

First: CC(C(=O)Nc1ncccn1)N1CCCC1Cn1cccn1 (configuration not stated)
Second: COc1nc(NC[C@H]2CCCN2C(C)C)ncc1F
The “% Inhibition” value of the first is lower: -8% for the first, 83% for the second.

Compared with Cc1[nH]c2ncnc(NC(=O)c3cccc(-n4ccnn4)c3)c2c1C, Cc1cc(C)c(NC(=O)OCc2cccc3cccnc23)c(C)c1 is higher in “% Inhibition” value: 12% for the first, 80% for the second.

Compared with O=C(CN1C(=O)COc2ccccc21)N1CCC[C@H](c2nc3ccccc3s2)C1, Cc1cccc(CN2CCC[C@H](C(=O)c3ccc4c5c(cccc35)CC4)C2)n1 is higher in “% Inhibition” value: -13% for the first, 67% for the second.

First: CCOc1cc(-c2cc(-c3ccccc3O)nc3ccc4ccccc4c23)cc(Br)c1O
Second: Oc1ccccc1CNc1cccc2cccnc12
The “% Inhibition” value of the first is lower: 92% for the first, 97% for the second.

First: CCOc1c(CNC[C@H](C)O)cc(Br)cc1OC
Second: COc1ccnc(CN2CCC[C@H](c3nc(-c4ccccc4)c[nH]3)C2)c1OC
The “% Inhibition” value of the first is lower: 5% for the first, 82% for the second.

First: O=C(Nc1cccc2cccnc12)c1ccccn1
Second: NC1CC(NCCc2cccc3cccnc23)c2ccccc21 (configuration not stated)
The “% Inhibition” value of the first is higher: 87% for the first, 36% for the second.

Going from CC(C)(C)C(=O)NCCNC(=O)c1ccccn1 to Cc1cccnc1NC(=O)OC(C)(C)C, the “% Inhibition” value falls from 13% to 10%.

First: CCc1nnc2cc(N3CCN(C(=O)c4ccc(OC)cc4)CC3)cnn12
Second: CCCCN1CCN(C(=O)CN2CCN(Cc3ccc(F)cc3Cl)C2=O)CC1
The “% Inhibition” value of the first is higher: 11% for the first, 1% for the second.

First: Cc1ccn(Cc2nc(N)nc(N(C)C)n2)c(=O)c1C#N
Second: Cc1ncsc1[C@@H]1CC(=O)Nc2nc(N3CCC(C)CC3)nc(O)c21
The “% Inhibition” value of the first is higher: 4% for the first, -19% for the second.

Going from CCc1ccc(C2=Nc3cccnc3N(CC(=O)Nc3c(C)cc(C)cc3C)C(=O)C2)cc1 to Cc1ccc(NC(=O)CN2N=C(C(=O)Nc3ccccc3)CCC2=O)cc1, the “% Inhibition” value falls from 2% to -10%.

Going from O=C(Nc1ccc(Cl)cc1)n1c(=S)oc2cc(Br)ccc21 to NCc1cccc(C(=O)N2CCc3cc4ccc3[C@@H]2c2cccc(c2)OCCCNC(=O)c2cc(ccc2O)O4)c1, the “% Inhibition” value rises from 2% to 98%.

Compared with c1ccc(-c2c[nH]c([C@H]3CCCN(c4ncnc5[nH]ncc45)C3)n2)cc1, O=C1CCCN1c1ccc(-c2csc(C3CC3)n2)cc1 is lower in “% Inhibition” value: -7% for the first, -12% for the second.

Compared with CC1([C@@](O)(C#CC[N+]2(C)CCCCC2)c2ccccc2)CCCC1, O=C1NCCCOc2cccc(c2)[C@H]2c3ccc(cc3CCN2C(=O)CCN2CCOCC2)Oc2ccc(O)c1c2 is higher in “% Inhibition” value: 43% for the first, 50% for the second.

In the case of NC(=O)C1CCN(CCC(=O)N2CCc3cc4ccc3[C@@H]2c2cccc(c2)OCCCNC(=O)c2cc(ccc2O)O4)CC1, the “% Inhibition” value is reported as 93%.
